# GLP-1R inv ag: acts as inverse agonist at human GLP-1 receptor; 1.6% of 410,000 active; HEK293 GLP-1R CRE-luciferase, luminescence, 24 h; GLP-1R form is constitutively active; P43220; Potency, µM (doses to about 38.3 µM), hits mostly inhibitors; note: nearly all actives have a fitted effect of over 55% in size
# Target sequence (P43220 whole entry, looked up): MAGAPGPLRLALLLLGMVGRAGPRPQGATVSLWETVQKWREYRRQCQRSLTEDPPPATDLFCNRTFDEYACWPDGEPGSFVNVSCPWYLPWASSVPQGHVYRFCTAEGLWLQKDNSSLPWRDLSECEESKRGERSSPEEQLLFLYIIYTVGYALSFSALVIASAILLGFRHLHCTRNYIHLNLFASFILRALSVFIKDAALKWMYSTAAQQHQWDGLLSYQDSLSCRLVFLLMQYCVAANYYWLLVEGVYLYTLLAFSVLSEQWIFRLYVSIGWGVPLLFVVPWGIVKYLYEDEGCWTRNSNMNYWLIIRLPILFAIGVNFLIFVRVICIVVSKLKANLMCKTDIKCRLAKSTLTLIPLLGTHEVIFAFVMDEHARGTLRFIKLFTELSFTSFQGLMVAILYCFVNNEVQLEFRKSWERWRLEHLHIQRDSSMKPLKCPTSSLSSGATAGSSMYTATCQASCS
#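 Readout was luciferase luminescence, measured 12 min after detection reagent at room temperature. Beforehand, GLP-1R reporter HEK293 cells had sat 12 h, then received compounds for 24 hr at 37 deg C.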
# TRPML1 agonist: activates the human TRPML1 channel | TRPML1-expressing cells, Ca2+ dye fluorescence, FDSS | AID 624414 | 0.12% of 410,000 active | activation, % (test concentration not listed) | Q9GZU1; in the data active = activation above about 50%; inconclusive = mostly about 30% to 49%
#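 Agonist activity was taken from a 110 s kinetic Ca2+ dye read on the FDSS after pinning compounds onto TRPML1-DL cells. The cells were seeded at 1,500/well with Tet inducer, incubated about 16 h, then dye-loaded at room temperature.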
# TRPML1 inh: human mucolipin-1 channel inhibition; activity change, negative = inhibition, % (concentration not given with the values); Q9GZU1; AID 624415; TRPML1-inducible cells, Ca2+ dye fluorescence, FDSS; stronger effect = lower value; inhibition of EC80 agonist-evoked calcium signal; 0.02% of 390,000 active; in the data active = activity change below about -50%; inconclusive = between about -30% and that limit;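 note: stimulus is agonist 54-4 at its EC80 concentration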
#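 Tet-induced TRPML1-DL cells loaded with Ca8 no-wash calcium dye were read kinetically on FDSS. Compound addition was followed by EC80 agonist 54-4 (4 uM final); inhibition was read over 110 s.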
# HEK293 tox: cytotoxicity in counter-screen for GLP-1R inverse agonists; HEK293 cAMP-luciferase reporter cells, luminescence, 24 h; Potency, µM (titrated, usually from 38.3 µM), usual class: inhibitors; 0.13% of 410,000 active; AID 624418;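 note: loss of luciferase light is scored as toxicity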
#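 Here, cytotoxicity is scored as loss of luminescence. The MLSMR collection was tested on cells seeded in medium containing 10% Nu serum, with a 24 hr compound exposure preceded by 12 hours of culture.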
# GLP-1R agonist: agonists of human GLP-1 receptor; P43220; HEK293 GLP-1R CRE-luciferase, luminescence, 4-6 h; cells express a hypersensitive GLP-1R form; Potency, µM (titrated, usually from 45.6 µM), usual class: activators; 0.007% of 380,000 active; AID 624172
# A number is an active result; i = inactive; ? = inconclusive; nt = no result given. Compounds with a hit are over-represented: about 1.8% of the library has one in this group of screens. Unless noted, calls come from the whole dose curve; as a rule, active = well fitted curve in the direction sought with a large enough effect; inconclusive = small, poorly fitted or top-dose-only effect, or another doubt; inactive = no such curve, though single readings can be large; an effect the other way counts as inactive or inconclusive.
SMILES,GLP-1R inv ag,TRPML1 agonist,TRPML1 inh,HEK293 tox,GLP-1R agonist
CC[C@H](C)[C@@H](CNC)NC[C@@H](Cc1ccc(O)cc1)NCC(C)(C)C,?,i,i,?,i
O=C(NC1CCCCC1)C(c1cccnc1)N(C(=O)CCl)c1ccccc1Cl (configuration not stated),1.58µM,i,i,i,i
CC(=O)OC1[C@H](Oc2c(O)c(C)c3c4c2[C@@H](C)CC[C@@H]4[C@@H](C)C[C@@H]3C=C(C)C)OC[C@@H](O)[C@@H]1O (some centres not stated),i,i,i,i,i
CCOC(=O)N1CCC(Nc2cc(C)nc3c(-c4ccccc4OC)c(C)nn23)CC1,?,i,i,i,i
CC1(Cc2ccccc2OC(F)(F)F)C(=O)Nc2cc(-c3ccccc3Cl)ccc21 (configuration not stated),5.62µM,i,nt,?,i
Cc1ccc(-c2nc3cc(C)c(Br)c(C)n3c2Cc2cccc(Cl)c2)cc1,i,i,nt,i,i
COc1ccccc1CN(Cc1nc2ccccc2c(=O)[nH]1)C(=O)Nc1ccccc1C,i,i,i,?,i
Cc1cccc(NC(=S)N/N=C/c2cccc(O)c2)c1C,7.9µM,nt,nt,?,i
COc1cccc(NC(=O)Nc2nc(SC(C)(C)C)ns2)c1,5.6µM,i,i,?,i
N[C@H]1CN(c2c(F)cc3c(=O)c(C(=O)O)cn(C4C[C@@H]4F)c3c2Cl)CC12CC2 (some centres not stated),nt,nt,nt,nt,i
O=C(NCc1ccccc1Cl)C1CCCN(c2nc3ccccc3n3cccc23)C1 (configuration not stated),i,i,i,i,nt
CCN(CC)c1cc(C)c2cc(NC(=O)c3cccc(OC)c3)ccc2n1,10µM,i,i,i,i
CC(CC(c1ccccc1)c1ccccc1)NC(C)(C)C (configuration not stated),nt,nt,nt,nt,i
O=C(CC(c1ccccc1)c1ccccc1)Nc1ccc(Cl)cn1,5.01µM,i,i,?,i
CSc1ccccc1C(=O)N(C)C(c1ccccc1)c1ccccc1,8.9µM,i,i,i,i
COc1ccccc1/C=C/C1(C(=O)NC2CCCC2)CC(=O)N1c1ccccc1 (configuration not stated),3.16µM,i,i,i,i
COc1ccc(Nc2ncc(C(=O)N3CCN(c4cccc(Cl)c4)CC3)c3ccccc23)cc1,8.9µM,i,i,i,i
Cc1nc2ccc(NC(=O)c3ccc(Cl)c(S(=O)(=O)N(C)c4ccccc4)c3)cc2s1,1.8µM,i,i,i,i
CC(C)C[C@@H](CN1CCCC1CN1C(=S)NC[C@@H]1Cc1ccc(O)cc1)N1C[C@H](Cc2ccc(O)cc2)N(CCc2ccccc2)C1=S (some centres not stated),7.94µM,i,i,?,i
CC(C)C(=O)NC(Nc1cccc2cccnc12)C(Cl)(Cl)Cl (configuration not stated),?,i,i,i,i
Cc1cc(C)c(N=C2SCC(=O)N2Cc2ccco2)c(C)c1,?,i,i,i,i
O=C(COc1ccc(Cl)cc1)Nc1ccc(C(=O)OCc2cc(=O)n3ccsc3n2)cc1,i,i,i,i,nt
COc1ccc(OC)c(NC(=O)CN(c2ccc(C)cc2)S(=O)(=O)c2c(C)noc2C)c1,10µM,i,i,i,i
COCCCNCCCOc1ccc(Cl)cc1Br,i,i,?,i,i
O=C(CSc1nc2ccccc2nc1SCC(=O)N1CCOCC1)N1CCOCC1,i,i,i,i,i
SMILES,GLP-1R inv ag,TRPML1 agonist,TRPML1 inh,HEK293 tox,GLP-1R agonist
OC(COc1ccccc1)CN1CCCCC1 (configuration not stated),i,i,i,i,i
OCCN1CCN(C2CCC(c3ccc(F)cc3)c3ccc(F)cc32)CC1 (configuration not stated),2µM,i,i,?,i
O=C1C2C3C=CC(O3)C2C(=O)N1Nc1ccccc1 (configuration not stated),8.9µM,i,i,i,i
O=C(CN1Cc2ccccc2C1=O)Nc1cc(F)ccc1F,i,i,i,i,nt
CCN1CCN(C(c2ccc(F)cc2)c2c(O)cc(C)n(CCOC)c2=O)CC1 (configuration not stated),i,i,i,i,nt
CC1=C(C(=O)Nc2ccccc2)C(c2ccccc2C)n2nc(SCC(=O)c3ccc(C)cc3)nc2N1 (configuration not stated),i,i,i,i,nt
O=C(Cn1cnc2onc(-c3ccc(F)cc3)c2c1=O)N1CCN(c2ccc(F)cc2)CC1,?,i,i,i,i
COc1ccc2c(c1)CC(N1CCN(C)CC1)c1cc(OC)ccc1S2 (configuration not stated),2.51µM,i,i,?,i

# High-throughput results as filed in PubChem.
